Shown are actives, neighbours in structure and some others; about 12% of the full set was active somewhere.
HP1b chromo inh = HTS for Inhibitors of HP1-beta Chromodomain Interactions with Methylated Histone Tails; Chromobox protein homolog 1 (Homo sapiens), P83916; AlphaScreen HP1-beta / biotin-H3K9me3 peptide binding; Potency, µM (titrated, usually from 114 µM), for inactives: top-dose activity change, negative = inhibition, most hits filed as inhibitors; hit rate 0.56% among 390,000; AID 540317, 2011; note: nearly all actives have a fitted effect of over 70% in size
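Compound inhibition of the preformed complex between 50 nM HP1-beta and 50 nM biotinylated H3K9me3 peptide was read by AlphaScreen. Buffer was PBS pH 7.4 with 0.01% Tween-20. Incubations ran 30 min at room temperature, with 10 ug/mL donor/acceptor beads.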
BAZ2B block = qHTS Assay for Inhibitors of BAZ2B; Bromodomain adjacent to zinc finger domain protein 2B (Homo sapiens), Q9UIF8; AlphaScreen BAZ2B-H3K14Ac peptide displacement; Potency, µM (titrated, usually from 114 µM), inactives show at the highest dose activity change, negative = inhibition, actives largely listed as inhibitors; hit rate 4.4% among 360,000; AID 504333, 2011; note: % is set by controls: 0 for no effect and ±100 for the full control effect; nearly all actives have a fitted effect of over 60% in size
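Compounds, titrated to a top concentration of 110 uM, were incubated 30 min at room temperature with preformed BAZ2B/acetyl-K14 H3 peptide complex (50 nM each). Proximity signal was measured by AlphaScreen after 20 min with beads.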
JMJD2A Tudor inh = qHTS Assay for Inhibitors of JMJD2A-Tudor Domain | Lysine-specific demethylase 4A (Homo sapiens), O75164 | AlphaScreen JMJD2A-Tudor / H3K4me3 peptide binding | Potency, µM (titrated, usually from 114 µM), for the others: top-dose activity change, negative = inhibition, usual class: inhibitors | hit rate 4.4% among 390,000; note: % is set by controls: 0 for no effect and ±100 for the full control effect; nearly all actives have a fitted effect of over 50% in size
Sfp inh = qHTS Assay for Inhibitors of Bacillus subtilis Sfp phosphopantetheinyl transferase (PPTase); 4'-phosphopantetheinyl transferase ffp (Bacillus subtilis), Q9F4F7; Biochemical Sfp PPTase activity, qHTS; Potency, µM, for inactives: largest response in the series, negative = inhibition, most hits filed as inhibitors; hit rate 3.5% among 310,000; AID 1490, 2009;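 note: the enzyme is Sfp with the accession as filed and its product quenches rhodamine fluorescence; 0% = enzyme reaction without inhibitor and -100% = no enzyme wells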
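With Hepes-Na pH 7.6 buffer containing 10 mM MgCl2, Sfp (15 nM) modified BHQ-2-YbbR (12.5 uM) using rhodamine-CoA (5 uM). Two reads 30 minutes apart at 525/598 nm yielded each well's rate.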
L3MBTL1 block = qHTS Assay for the Inhibitors of L3MBTL1; AID 485360, 2010; Lethal(3)malignant brain tumor-like protein 1 (Homo sapiens), Q9Y468; hit rate 0.66% among 230,000; AlphaScreen L3MBTL1–H3K9me1 peptide binding; Potency, µM (series often up to 57.1 µM), without a hit: at the top dose activity, negative = inhibition, actives largely listed as inhibitors; note: % is set by controls: 0 for no effect and ±100 for the full control effect; nearly all actives have a fitted effect of over 60% in size
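L3MBTL1 (50 nM) pre-complexed 30 min with biotinylated H3(1-15)K9me1 peptide (75 nM), then compounds added for 30 min at room temperature; AlphaScreen streptavidin donor/nickel chelate acceptor beads (10 ug/mL final) read after 30 min dark incubation.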
G9a inh = qHTS Assay for Inhibitors of Histone Lysine Methyltransferase G9a; Histone-lysine N-methyltransferase EHMT2 (Homo sapiens), Q96KQ7; hit rate 8.8% among 350,000; G9a H3K9 monomethylation, AlphaScreen, 2 h; Potency, µM (highest dose often 102 µM), for inactives: at the highest dose activity, negative = inhibition, hits mostly inhibitors; note: % is set by controls: 0 for no effect and ±100 for the full control effect; nearly all actives have a fitted effect of over 75% in size
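Signal arises when biotinylated H3K9 peptide, once monomethylated, bridges streptavidin donor and antibody-captured acceptor beads. Enzyme at 20 nM was preincubated 15 min with test compounds; peptide 500 nM and SAM 20 uM then reacted for 2 h.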
An asterisk follows results filed as active; ! = a repeat was not active; [ ] = remark or other dose. Calls come from the whole dose curve; as a rule, active = well fitted curve in the direction sought with a large enough effect; inconclusive = small, poorly fitted or top-dose-only effect, or another doubt; inactive = no such curve, though single readings can be large; an effect the other way counts as inactive or inconclusive. Potency is the fitted concentration of half-maximal effect.

Screening CSc1ccccc1C(=O)Nc1cccc(C)c1 returned HP1b chromo inh 37%, BAZ2B block 3%, JMJD2A Tudor inh -7%, Sfp inh 10% and G9a inh 45µM*.
For O=C(CC(=O)c1ccccn1)c1ccccc1 the results were HP1b chromo inh 36% and JMJD2A Tudor inh 25µM*.
Screening O=C(Nc1cccc(Cl)c1)c1ccc2ncsc2c1 returned HP1b chromo inh 20%, BAZ2B block 17%, JMJD2A Tudor inh 0%, Sfp inh 3% and G9a inh 7%.
Cc1nn(-c2ccc(N3CCCCC3)nn2)c(C)c1CCC(=O)NCc1ccc(OC(C)C)cc1 was read as HP1b chromo inh 30%, BAZ2B block -13%, JMJD2A Tudor inh -19% and G9a inh 1%[59 µM].
For NCCS(=O)O the results were Sfp inh -16% and G9a inh 19µM*!.
Screening Cc1ccc(C(=O)NCCn2cc(SCC(=O)Nc3nnc(C)s3)c3ccccc32)cc1 returned HP1b chromo inh 36%, BAZ2B block -6%, JMJD2A Tudor inh -22%, Sfp inh -16% and G9a inh 50µM*.
Screening CSc1ccc(-c2sc(Nc3cccc4ccccc34)n[n+]2-c2ccccc2)cc1 returned HP1b chromo inh 13%, BAZ2B block 18µM*, JMJD2A Tudor inh 79µM*, Sfp inh 50µM* and L3MBTL1 block -23%.
For O=C(Nc1cccc(/C=C/c2ccccn2)c1)c1ccc(-n2cncn2)c([N+](=O)[O-])c1 the results were HP1b chromo inh -2%, BAZ2B block -33%, JMJD2A Tudor inh inconclusive, L3MBTL1 block -5% and G9a inh 35µM*.
Screening CCn1cc(C(=O)O)c(=O)c2cc(F)c(N3CCN(C(=O)Nc4ccccc4)CC3)cc21 returned HP1b chromo inh 16%, BAZ2B block -7%, JMJD2A Tudor inh 22µM*, Sfp inh 2%, L3MBTL1 block -2% and G9a inh 40µM*.
Screening C#CCn1cc(/C=N/NC(=O)COc2cccc3cccnc23)c2ccccc21 returned HP1b chromo inh 13%, BAZ2B block inconclusive, JMJD2A Tudor inh inconclusive, Sfp inh -28%, L3MBTL1 block -1% and G9a inh 3.2µM*.
`N#Cc1c(/N=C/c2ccco2)oc(-c2ccccc2)c1-c1ccccc1` gave HP1b chromo inh -59%, BAZ2B block -3%, JMJD2A Tudor inh 28µM*, Sfp inh -3%, L3MBTL1 block 4% and G9a inh inconclusive.
`Cc1ccccc1OCc1ccc(-c2nc(C#N)c(NCc3cccnc3)o2)o1` gave HP1b chromo inh -12%, BAZ2B block 32µM*, JMJD2A Tudor inh 16µM* and G9a inh 11µM*.
For Cc1c(P(=O)(c2ccccc2)c2ccccc2)c2ccccc2n1C the results were JMJD2A Tudor inh 22µM*.
For CCOc1ccc(CCNC(=O)c2cnc3sc(N4CCOCC4)nn3c2=O)cc1 the results were HP1b chromo inh 10%, BAZ2B block -9%, JMJD2A Tudor inh -6% and G9a inh 13%[59 µM].
Screening COc1ccc(CC(=O)NNC(=O)c2ccc(NC(C)=O)cc2)cc1 returned HP1b chromo inh -17%, BAZ2B block -15%, JMJD2A Tudor inh -11%, Sfp inh 14%, L3MBTL1 block 6% and G9a inh 45µM*.
For Cn1cnc2c(=O)oc3ccc(S(=O)(=O)N4CCN(c5cccc(Cl)c5)CC4)cc3c21 the results were HP1b chromo inh 20%, BAZ2B block -33%, JMJD2A Tudor inh 2% and G9a inh -15%[59 µM].
CC(=O)NC(CC(=O)OCC(=O)c1c(N)n(C)c(=O)n(C)c1=O)c1ccccc1 (centres undefined) was read as HP1b chromo inh -12%, BAZ2B block -18%, JMJD2A Tudor inh 13µM*, Sfp inh 21%, L3MBTL1 block -13% and G9a inh -11%.
Cc1ccc(C(=O)O)cc1NC(=O)c1cccs1 was read as HP1b chromo inh 35%, BAZ2B block 39%, JMJD2A Tudor inh -11%, Sfp inh 6%, L3MBTL1 block inconclusive and G9a inh inconclusive.
Screening CN(C)S(=O)(=O)c1ccc(C(=O)NCCSc2c(-c3ccc(Br)cc3)[nH]c3ccccc23)cc1 returned HP1b chromo inh 21%, BAZ2B block -10%, JMJD2A Tudor inh -17% and G9a inh 1%[59 µM].
`CCOC(=O)c1cc(C)n(CC2CCC(C(=O)Nc3cccc(C)c3)CC2)c1C` (centres undefined) gave HP1b chromo inh 38%, BAZ2B block -22%, JMJD2A Tudor inh -18% and G9a inh -40%[59 µM].
For CCOc1ccc(Br)cc1S(=O)(=O)N1CCC(C(N)=O)CC1 the results were HP1b chromo inh 15%, BAZ2B block -8%, JMJD2A Tudor inh -8%, Sfp inh 13%, L3MBTL1 block 4% and G9a inh -4%.
Screening COC(=O)c1ccccc1NC(=O)CC(=O)Nc1ccccc1C(=O)OC returned HP1b chromo inh 23%, BAZ2B block 4%, JMJD2A Tudor inh -4%, Sfp inh 5% and G9a inh 4%[2.33 µM].
`Cc1ccc(NC(=O)CC(c2ccc(F)cc2)N2Cc3ccccc3C2=O)cc1C` (centres undefined) gave HP1b chromo inh 20%, BAZ2B block -26%, JMJD2A Tudor inh 0% and G9a inh -16%[59 µM].
`COc1cccc(NC(=O)C2CCCN(c3nnc(-n4c(C)ccc4C)s3)C2)c1` (centres undefined) gave HP1b chromo inh 5%, BAZ2B block -8%, JMJD2A Tudor inh -29% and G9a inh 1%[59 µM].
Screening CC(C)CN1CCCC2(CCN(C(=O)c3cccn3C)CC2)C1 returned Sfp inh 2% and G9a inh -7%[12.7 µM].
Screening Cc1cc(C)c(NC(=O)C(=O)NCC(c2cccnc2)N2CCN(c3ccccc3F)CC2)c(C)c1 (centres undefined) returned HP1b chromo inh 44%, BAZ2B block -17%, JMJD2A Tudor inh 9% and G9a inh -2%[59 µM].
CC(CCc1ccco1)NC(=O)c1cc2c(-c3ccccc3F)nn(C)c2s1 (centres undefined) was read as HP1b chromo inh 8%, BAZ2B block -2%, JMJD2A Tudor inh -21%, Sfp inh 45µM* and G9a inh 89µM*.

Assay outcomes from PubChem.
